From PubChem BioAssay AID1159580 (chemical genetic matrix, 2015)
Screen size: about 5,500 compounds; about 2,000 (36%) were called active. Inconclusive results (about 18%) are left out. Cut-off read from the data, not from the text of the source: active = normalized growth mostly below about 0.91 (no sharp cut-off); inconclusive = no clear call, values can overlap the other calls; inactive = mostly above about 0.92. The list shows a part of the results.

Assay: chemical genetic growth profiling, strain panel (AID 1159580);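 note: tested at 20 µM; growth read once vehicle control cultures reached saturation at 30 °C; 1 = growth at the plate median or of vehicle wells; lower values mean less growth of the strain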
Conditions: growth OD

Measured: normalized growth

COc1c(C2COc3cc4c(cc3C2=O)CC(O)C(C)(C)O4)ccc2c1CCC(C)(C)O2 (configuration not stated)
inactive: S. cerevisiae deletion strains, locus YBR021W, strain FUR4, hits give low values 0.992 | S. cerevisiae deletion strains, locus YBR229C, strain ROT2, hits give low values 1.01 | S. cerevisiae deletion strains, locus YCL029C, strain bik1, hits give low values 1.01 | S. cerevisiae deletion strains, locus YDL035C, strain GPR1, hits give low values 1.02 | S. cerevisiae deletion strains, locus YDL074C, strain BRE1, hits give low values 1.05 | S. cerevisiae deletion strains, locus YDL101C, strain DUN1, hits give low values 1.02 | S. cerevisiae deletion strains, locus YDL134C, strain PPH21, hits give low values 1.05 | S. cerevisiae deletion strains, locus YDL185W, strain tfp1, hits give low values 1.05 | S. cerevisiae deletion strains, locus YDL192W, strain arf1, hits give low values 1.01 | S. cerevisiae deletion strains, locus YDR101C, strain arx1, hits give low values 0.982 | S. cerevisiae deletion strains, locus YDR162C, strain NBP2, hits give low values 1.02 | S. cerevisiae deletion strains, locus YDR318W, strain mcm21, hits give low values 1.01 | S. cerevisiae deletion strains, locus YDR388W, hits give low values 1.03 | S. cerevisiae deletion strains, locus YDR502C, strain sam2, hits give low values 1.04 | S. cerevisiae deletion strains, locus YEL061C, strain CIN8, hits give low values 1.01 | S. cerevisiae deletion strains, locus YER110C, hits give low values 1.02 | S. cerevisiae deletion strains, locus YER155C, strain BEM2, hits give low values 1.02 | S. cerevisiae deletion strains, locus YER167W, strain BCK2, hits give low values 1.01 | S. cerevisiae deletion strains, locus YGL078C, strain dbp3, hits give low values 1.02 | S. cerevisiae deletion strains, locus YGL086W, strain mad1, hits give low values 1.01 | S. cerevisiae deletion strains, locus YGL248W, strain PDE1, hits give low values 1.06 | S. cerevisiae deletion strains, locus YGR078C, strain PAC10, hits give low values 1.02 | S. cerevisiae deletion strains, locus YGR135W, strain pre9, hits give low values 1.07 | S. cerevisiae deletion strains, locus YGR252W, strain gcn5, hits give low values 1.04 | S. cerevisiae deletion strains, locus YHR030C, strain SLT2, hits give low values 1.01 | S. cerevisiae deletion strains, locus YHR079C, strain IRE1 (second series), hits give low values 1.02 | S. cerevisiae deletion strains, locus YHR094C, strain hxt1, hits give low values 1 | S. cerevisiae deletion strains, locus YHR129C, strain ARP1, hits give low values 1.02 | S. cerevisiae deletion strains, locus YHR200W, strain rpn10, hits give low values 1.03 | S. cerevisiae deletion strains, locus YIL066C, strain RNR3, hits give low values 1.04 | S. cerevisiae deletion strains, locus YIL073C, strain SPO22, hits give low values 1.08 | S. cerevisiae deletion strains, locus YIL125W, strain kgd1, hits give low values 1.01 | S. cerevisiae deletion strains, locus YIR030C, strain dcg1, hits give low values 1.03 | S. cerevisiae deletion strains, locus YJL095W, strain BCK1, hits give low values 1.05 | S. cerevisiae deletion strains, locus YJL134W, strain LCB3, hits give low values 0.995 | S. cerevisiae deletion strains, locus YJL168C, strain set2, hits give low values 1.03 | S. cerevisiae deletion strains, locus YJL187C, strain SWE1 (second series), hits give low values 1.04 | S. cerevisiae deletion strains, locus YJR043C, strain POL32, hits give low values 1.01 | S. cerevisiae deletion strains, locus YKL009W, strain mrt4, hits give low values 1.01 | S. cerevisiae deletion strains, locus YKL068W, hits give low values 1.01 | S. cerevisiae deletion strains, locus YKL085W, strain MDH1 (second series), hits give low values 1.01 | S. cerevisiae deletion strains, locus YKL085W, strain MDH1, hits give low values 1.01 | S. cerevisiae deletion strains, locus YKL190W, strain CNB1, hits give low values 1.01 | S. cerevisiae deletion strains, locus YKR001C, strain vps1, hits give low values 1.04 | S. cerevisiae deletion strains, locus YLR039C, strain RIC1, hits give low values 1.11 | S. cerevisiae deletion strains, locus YLR058C, strain SHM2, hits give low values 1.02 | S. cerevisiae deletion strains, locus YLR102C, strain apc9, hits give low values 1.01 | S. cerevisiae deletion strains, locus YLR268W, strain sec22, hits give low values 0.997 | S. cerevisiae deletion strains, locus YLR342W, strain FKS1 (second series), hits give low values 1.04 | S. cerevisiae deletion strains, locus YLR371W, strain rom2, hits give low values 1.03 | S. cerevisiae deletion strains, locus YLR418C, strain cdc73, hits give low values 1.08 | S. cerevisiae deletion strains, locus YML016C, strain PPZ1, hits give low values 1 | S. cerevisiae deletion strains, locus YML032C, strain rad52, hits give low values 1.01 | S. cerevisiae deletion strains, locus YML124C, strain tub3, hits give low values 1 | S. cerevisiae deletion strains, locus YMR078C, strain ctf18, hits give low values 1.02 | S. cerevisiae deletion strains, locus YMR223W, strain ubp8, hits give low values 1.02 | S. cerevisiae deletion strains, locus YMR263W, strain SAP30, hits give low values 1 | S. cerevisiae deletion strains, locus YMR307W, strain GAS1, hits give low values 1.13 | S. cerevisiae deletion strains, locus YNL067W, strain RPL9B, hits give low values 1.01 | S. cerevisiae deletion strains, locus YNL153C, strain GIM3, hits give low values 1.06 | S. cerevisiae deletion strains, locus YNL233W, strain BNI4, hits give low values 1.04 | S. cerevisiae deletion strains, locus YNL250W, strain rad50, hits give low values 1.05 | S. cerevisiae deletion strains, locus YNL271C, strain bni1, hits give low values 1.01 | S. cerevisiae deletion strains, locus YNL298W, strain CLA4, hits give low values 1.02 | S. cerevisiae deletion strains, locus YNL307C, strain MCK1, hits give low values 1.01 | S. cerevisiae deletion strains, locus YNR052C, strain pop2, hits give low values 1.03 | S. cerevisiae deletion strains, locus YOL006C, strain TOP1, hits give low values 1.06 | S. cerevisiae deletion strains, locus YOL012C, strain htz1 0.808 | S. cerevisiae deletion strains, locus YOL147C, strain pex11, hits give low values 1 | S. cerevisiae deletion strains, locus YOR061W, strain CKA2, hits give low values 1.01 | S. cerevisiae deletion strains, locus YOR069W, strain VPS5, hits give low values 1.01 | S. cerevisiae deletion strains, locus YOR136W, strain idh2, hits give low values 1.02 | S. cerevisiae deletion strains, locus YOR144C, strain elg1, hits give low values 1.01 | S. cerevisiae deletion strains, locus YOR184W, strain ser1, hits give low values 0.971 | S. cerevisiae deletion strains, locus YOR316C, strain cot1, hits give low values 1.01 | S. cerevisiae deletion strains, locus YPL241C, strain CIN2, hits give low values 0.99 | S. cerevisiae deletion strains, locus YPR119W, strain clb2, hits give low values 1.02 | S. cerevisiae deletion strains, locus YPR141C, strain kar3, hits give low values 1.01 | S. cerevisiae deletion strains, locus YPR163C, strain tif3, hits give low values 1.03 | S. cerevisiae deletion strains, locus YPR167C, strain met16, hits give low values 1.04 | S. cerevisiae deletion strains, strain wtn01, hits give low values 1 | S. cerevisiae strains, strain wild type, hits give low values 1.03
